Measurements reported in the supplement of paper PMC7156485.
± gives the standard deviation of the averaged measurements.

Columns and labels:
Details in all cases: concentration: 10 µM; 24 h
[1] = system: HCC1569; assay: cell number relative to DMSO (% of DMSO); higher = more cells (less growth inhibition / toxicity)
Procedure, shortened: (§1)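 HCC1569 and TDF cells (800 per well, 384-well plates, RPMI with 10% FBS) were treated with compounds at 10 µM for 24 h at 37 °C, in triplicate. Cells were fixed in 3.7% formaldehyde and stained with a rabbit anti-H1.0 antibody, an AlexaFluor 647 secondary and DAPI; six fields per well were imaged at ×10. H1.0 nuclear intensity or cell number is expressed as percent of the plate DMSO control, taking the median of replicates. HCC1569 values were smoothed for positional effects.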

[2] = system: TDF; assay: as above
Procedure, shortened: as §1

[3] = system: TDF; assay: H1.0 immunofluorescence intensity relative to DMSO (% of DMSO); higher = stronger H1.0 induction, active = 120 or more
Procedure, shortened: as §1

[4] = system: HCC1569; assay: H1.0 immunofluorescence intensity relative to DMSO (% of DMSO); higher = stronger H1.0 induction, active = 140 or more
Procedure, shortened: as §1
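Wherever H1.0 immunofluorescence intensity relative to DMSO is given: TDF is a line of transformed human dermal fibroblasts of mesenchymal origin.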
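Wherever cell number relative to DMSO is given: TDF denotes transformed human dermal fibroblasts of mesenchymal origin.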

Row | SMILES | cell number [1] | cell number [2] | H1.0 immunofluorescence intensity [3] | H1.0 immunofluorescence intensity [4]
1 | CC(N)(COP(=O)(O)O)C(=O)O (stereo not drawn) [2-methyl-O-phosphonoserine] | 97.7 | 102 | 96 (inactive) | 102 (inactive)
2 | Cl.O=C(O)C1CCCN(CCC=C(c2ccccc2)c2ccccc2)C1 (stereo not drawn) | 97.9 | 92.7 | 98.1 (inactive) | 98.1 (inactive)
3 | FC(F)(F)c1ccccc1-n1ccnc1 [1-[2-(Trifluoromethyl)phenyl]imidazole] | 100 | 96 | 96.5 (inactive) | 108 (inactive)
4 | CS(=O)(=O)Nc1ccc([N+](=O)[O-])cc1Oc1ccccc1 [Nimesulide] | 104 ± 4.5 | 107 ± 2.2 | 94.4 (inactive) | 96.5 (inactive)
5 | C=CC1CN2CCC1CC2C(O)c1ccnc2ccc(OC)cc12.Cl.O.O (stereo not drawn) | 99.036 ± 0.095 | 99.4 ± 3.1 | 98.1 (inactive) | 92.6 (inactive)
6 | C[n+]1cccc(C(=O)O)c1.[Cl-] | 99.8 | 94 | 101 (inactive) | 92.9 (inactive)
7 | CN(C)CCCOC1C(C(O)CO)OC2OC(C)(C)OC21.Cl (stereo not drawn) [Amiprilose hydrochloride] | 101 | 106 | 82.4 (inactive) | 91.5 (inactive)
8 | C1COC(NC(C2CC2)C2CC2)=N1 [Rilmenidine hemifumarate] | 95.7 | 108 | 89.5 (inactive) | 107 (inactive)
9 | CC(=O)NC1C(N=C(N)N)C=C(C(=O)O)OC1C(O)C(O)CO (stereo not drawn) | 102 | 115 | 99.2 (inactive) | 99 (inactive)
10 | CN1CCN(CCCN2c3ccccc3Sc3ccc(C(F)(F)F)cc32)CC1.Cl.Cl [Trifluoperazine.2HCl] | 94.5 | 108 | 97 (inactive) | 122 (inactive)
11 | CC(C)CCCC(C)C1CCC2C3CCC4=CC(N=O)CCC4(C)C3CCC12C [(20S)-cholest-4-en-3-one oxime] | 99.4 | 110 | 90.2 (inactive) | 101 (inactive)
12 | COc1cc(C(=O)NS(=O)(=O)c2ccccc2C)ccc1Cc1cn(C)c2ccc(NC(=O)OC3CCCC3)cc12 [Zafirlukast] | 101 | 110 | 90.1 (inactive) | 105 (inactive)
13 | NC(CC(=O)[O-])C(=O)O.NC(CC(=O)[O-])C(=O)O.[Mg+2] [magnesium bis[(3S)-3-amino-3-carboxypropanoate]] | 101 | 102 | 94.5 (inactive) | 109 (inactive)
14 | O=C1C(Cl)=C(N2C(=O)CCC2=O)C(=O)c2ccccc21 [MEK Inhibitor II] | 98.9 | 110 | 90.5 (inactive) | 121 (inactive)
15 | CN1CCN(C2Cc3ccccc3Sc3ccc(Cl)cc32)CC1.O=C(O)C=CC(=O)O (stereo not drawn) | 82 | 104 | 105 (inactive) | 145 (active)
16 | COc1cc2oc(-c3ccc(O)c(O)c3)cc(=O)c2c(O)c1OC | 75 | 82 | 91.1 (inactive) | 118 (inactive)
17 | OCCN1CCN(CCCN2c3ccccc3Sc3ccc(Cl)cc32)CC1 [Perphenazine] | 88 | 90.8 | 116 (inactive) | 140 (inactive)
18 | N#CC(=Cc1ccc(O)c(O)c1)C(=O)Nc1ccccc1 [Tyrphostin AG 494] | 87.1 | 94.9 | 88 (inactive) | 108 (inactive)
19 | CNCCCC12CCC(c3ccccc31)c1ccccc12.Cl [Maprotiline hydrochloride] | 97.8 | 102 | 106 (inactive) | 99.1 (inactive)
20 | COc1nc(C)nc(Cl)c1NC1=NCCN1.Cl [Moxonidine hydrochloride] | 102 | 102 | 92 (inactive) | 90.3 (inactive)
21 | Cn1c2ccccc2c2c3c(c4c5ccccc5n(CCC#N)c4c21)CNC3=O | 94.3 | 30.5 | 90.7 (inactive) | 99.5 (inactive)
22 | CC(C)NNC(=O)c1ccncc1 [Iproniazid] | 104 | 103 | 100 (inactive) | 112 (inactive)
23 | O=C1C(=O)c2ccccc2C(O)=C1C1CCC(c2ccc(Cl)cc2)CC1 (stereo not drawn) [Atovaquone] | 100 | 99 | 95 (inactive) | 108 (inactive)
24 | CC1(C)CC=C(c2cnc3ccccc3c2)c2cc(C(=O)Nc3ccc(C(=O)O)cc3)ccc21 | 99.8 | 99.3 | 97.3 (inactive) | 96.8 (inactive)
25 | COC(=O)C(C)(N)Cc1ccc(O)cc1.Cl (racemic) [alpha-Methyl-DL-tyrosine methyl ester hydrochloride] | 101 | 103 | 93 (inactive) | 94.3 (inactive)
26 | CN1CCCC1c1cccnc1 (single isomer, unassigned; (-)) [(-)-Nicotine] | 99.2 | 114 | 94.2 (inactive) | 80 (inactive)

Row | SMILES | cell number [1] | cell number [2] | H1.0 immunofluorescence intensity [3] | H1.0 immunofluorescence intensity [4]
27 | Nc1nc2ccc(Cl)cc2c2nc(-c3ccco3)nn12 | 99.2 | 102 | 96 (inactive) | 118 (inactive)
28 | CC1=CC(=O)C(C(C)C)=CC1=O [Thymoquinone] | 104 ± 1.4 | 102 ± 3.6 | 93.5 (inactive) | 93.3 (inactive)
29 | CN(C)CCn1cc(S(=O)(=O)c2cccc(F)c2)c2cccnc21 | 99.5 | 74.4 | 127 (active) | 111 (inactive)
30 | CCCCCC=CC=CC(O)CCCCCCCC(=O)O (stereo not drawn) | 104 | 100 | 100 (inactive) | 100 (inactive)
31 | C[N+]1(CCCCC[N+]2(C)CCCC2)CCCC1.O=C([O-])C(O)C(O)C(=O)O.O=C([O-])C(O)C(O)C(=O)O [Pentolinium di[L(+)-tartrate]] | 103 | 110 | 92.6 (inactive) | 101 (inactive)
32 | COc1cc(NC(C)CCCN)c2ncccc2c1 (stereo not drawn) [Primaquine] | 102 | 104 | 96.2 (inactive) | 113 (inactive)
33 | CN(C)CCOc1ccc(-c2nc(=c3ccc4c(c3)CCC=4N=O)c(=C3C=CNC=C3)[nH]2)cc1 | 88.6 | 49 | 117 (inactive) | 132 (inactive)
34 | Nc1ccc(S(=O)(=O)Nc2ncccn2)cc1 [Sulfadiazine] | 101 | 108 | 95.6 (inactive) | 96.7 (inactive)
35 | O=C1Nc2ccc(Cl)cc2C(C#CC2CC2)(C(F)(F)F)O1 (stereo not drawn) [Efavirenz] | 101 | 98.5 | 97.6 (inactive) | 111 (inactive)
36 | CC(C)(C)NCC(O)COc1nsnc1N1CCOCC1.O=C(O)C=CC(=O)O [(S)-Timolol maleate] | 106 | 105 | 87.4 (inactive) | 97.9 (inactive)
37 | Cl.N=c1c[n+](N2CCOCC2)[n-]o1 [3-Morpholinosydnonimine hydrochloride] | 104 | 108 | 94.1 (inactive) | 88.8 (inactive)
38 | Cl.NCC(O)C1CCCCCCC1 (stereo not drawn) [2-Cyclooctyl-2-hydroxyethylamine hydrochloride] | 101 | 103 | 97.1 (inactive) | 92.8 (inactive)
39 | Nc1c2c(nc3ccccc13)CCCC2O.O=C(O)C=CC(=O)O (stereo not drawn) [Hydroxytacrine] | 106 | 101 | 91.5 (inactive) | 101 (inactive)
40 | c1ccc(C(OC2CCN(CCCc3nn[nH]n3)CC2)c2ccccc2)cc1 [4-(benzhydryloxy)-1-[3-(1H-tetraazol-5-yl)propyl]piperidine] | 104 | 102 | 92.8 (inactive) | 107 (inactive)
41 | COC(=O)C1=C(C)NC(C)=C([N+](=O)[O-])C1c1ccccc1C(F)(F)F (racemic) | 99 | 103 | 92.2 (inactive) | 98 (inactive)
42 | O=C(O)C1CCCNC1 (racemic) | 109 | 103 | 97 (inactive) | 92.1 (inactive)
43 | O=C1CCc2cc(OCCCCc3nnnn3C3CCCCC3)ccc2N1 [Cilostazol] | 101 | 109 | 90.2 (inactive) | 97 (inactive)
44 | Cc1ccc(NC(=O)c2ccc(CN3CCN(C)CC3)cc2)cc1Nc1nc(-c2cccnc2)cs1 [Masatinib(AB1010)] | 82.7 | 79.9 | 109 (inactive) | 141 (active)
45 | O=C(NC1CCNCC1)c1[nH]ncc1NC(=O)c1c(Cl)cccc1Cl | 53.5 | 31.9 | 131 (active) | 117 (inactive)
46 | Cc1cc(C)c(S(=O)(=O)Nc2cccc(C(F)(F)F)c2)c(C)c1 | 99.3 | 90 | 105 (inactive) | 104 (inactive)
47 | COc1ccc(CNC(=O)Nc2ncc([N+](=O)[O-])s2)cc1 [GSK-3b Inhibitor VIII] | 91 | 106 | 96.6 (inactive) | 128 (inactive)
48 | O=C(Nc1cccc(Cl)c1)Nc1ncc(CCNc2ncnc3ccsc23)s1 | 66.1 | 42.9 | 103 (inactive) | 178 (active)
49 | Cc1[nH]ccc2c1[nH]c1cc(=O)ccc12.Cl.O.O | 94 | 94.7 | 97.1 (inactive) | 94.2 (inactive)
50 | Br.Br.N=C(N)SCCc1cccc(CCSC(=N)N)c1 [1,3-PBIT dihydrobromide] | 117 | 113 | 97.4 (inactive) | 98.4 (inactive)
51 | Nc1ncnc2c1ncn2C1CCCO1 (stereo not drawn) | 76.9 | 96.4 | 99 (inactive) | 183 (active)
52 | O=C(Nc1ccc([N+](=O)[O-])cc1Cl)c1cc(Cl)ccc1O [Niclosamide] | 70 | 78.1 | 104 (inactive) | 120 (inactive)
